Assay results as given in PubChem BioAssay (NCI).
Compounds without any hit were thinned out: in the full panel of roughly 79,000, 15% have a hit. Activity calls are given as the source filed them. Cut-off read from the data, not from the text of the source: active = growth inhibition above about 70%; inactive = the rest.

Experiments:
[1] = NCI Yeast Anticancer Drug Screen. Data for the rad50 strain (AID 155);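 note: 0% = growth of vehicle-only cultures of the same strain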; conditions: S. cerevisiae rad50 strain growth inhibition, stronger effect = higher value
Method in brief: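 A DNA repair-deficient yeast mutant serves as the test organism; compound-induced growth inhibition is calculated against vehicle-treated cells.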

[2] = NCI Yeast Anticancer Drug Screen. Data for the mec2-1 strain (AID 157); conditions: S. cerevisiae mec2-1 strain, stronger effect = higher value
Method in brief: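 Readout is yeast growth inhibition, normalised to vehicle-treated controls, in the mec2-1 strain exposed to compound.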

[3] = NCI Yeast Anticancer Drug Screen. Data for the sgs1 mgt1 strain (AID 161);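 note: 0% = growth of cultures given vehicle only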; conditions: S. cerevisiae sgs1 mgt1 strain, stronger effect = higher value
Method in brief: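 Growth of a repair-deficient yeast mutant was monitored after compound treatment and expressed as inhibition relative to vehicle-treated cultures.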

[4] = NCI Yeast Anticancer Drug Screen. Data for the cln2 rad14 strain (AID 165);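 note: 0% = growth equal to vehicle treated cultures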; conditions: S. cerevisiae cln2 rad14 strain, stronger effect = higher value
Method in brief: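 Relative to vehicle controls, growth inhibition of compound-treated cln2 rad14 yeast was recorded.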

[5] = NCI Yeast Anticancer Drug Screen. Data for the bub3 strain (AID 167); conditions: S. cerevisiae bub3 mutant strain, stronger effect = higher value
Method in brief: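 Inhibition values come from growth of compound-treated mutant yeast normalised to vehicle-treated controls.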

[6] = NCI Yeast Anticancer Drug Screen. Data for the mlh1 rad18 strain (AID 175); conditions: S. cerevisiae mlh1 rad18 strain growth inhibition, stronger effect = higher value
Method in brief: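 Test agents were incubated with a yeast strain of defined genotype (DNA damage repair defect). Inhibition of growth was derived by comparison with vehicle-exposed cultures.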

[7] = at 5.0 µM (retest, dose inferred, filed as 0.5)
[8] = at 50.0 µM (retest, dose inferred, filed as 5.0)

Measured: growth inhibition

CC[P+](C#Cc1ccccc1)(c1ccccc1)c1ccccc1
active: [1]; at 50.0 µM 85.8% | [2]; at 50.0 µM 88.9% | [3]; at 50.0 µM 89% | [4]; at 50.0 µM 87.2% | [5]; at 50.0 µM 87.4%

CCCCSP(SCCCC)N1CCCCC1
inactive: [4]; at 50.0 µM 31.1%
active: [1]; at 50.0 µM 94.7% | [2]; at 50.0 µM 89.4% | [3]; at 50.0 µM 91.3% | [5]; at 50.0 µM 79.8%

CCN(CC)C(=O)CCN1CC1
inactive: [1]; at 50.0 µM 10.4% | [2]; at 50.0 µM -0.65% | [3]; at 50.0 µM 12.3% | [4]; at 50.0 µM 19.5% | [5]; at 50.0 µM 5.1%

CCCCCCCCCCBr
inactive: [1]; at 50.0 µM 30.4% | [2]; at 50.0 µM 17.2% | [3]; at 50.0 µM -12.4% | [4]; at 50.0 µM 25.1% | [5]; at 50.0 µM 17.1% | [6]; at 50.0 µM -37.6%

O=C([O-])CC(=O)[O-].[NH-][C@@H]1CCCC[C@H]1[NH-].[Pt+4]
inactive: [1]; at 50.0 µM -14.2% | [2]; at 50.0 µM -15.5% | [3]; at 50.0 µM -24.5% | [4]; at 50.0 µM -25.1% | [5]; at 50.0 µM -24.5%

O=[N+]([O-])/C=C/c1cccc([N+](=O)[O-])c1
active: [1]; [7] 98% | [1]; [8] 99% | [2]; [7] 99% | [2]; [8] 100% | [3]; [7] 100% | [3]; [8] 100% | [4]; [8] 99% | [5]; [7] 97% | [5]; [8] 100% | [6]; [8] 99%
inactive: [4]; [7] 35% | [6]; [7] -9%

O=[n+]1c2ccccc2n([O-])c2ccccc21
active: [1]; [7] 93% | [1]; [8] 98% | [2]; [8] 99% | [3]; [8] 99% | [4]; [8] 98% | [5]; [8] 99% | [6]; [7] 79% | [6]; [8] 98%
inactive: [2]; [7] 22% | [3]; [7] 61% | [4]; [7] 18% | [5]; [7] 0%

C(=C/[PH+](c1ccccc1)c1ccccc1)/[PH+](c1ccccc1)c1ccccc1.[C-]#[O+].[C-]#[O+].[C-]#[O+].[C-]#[O+].[C-]#[O+].[Mo+2].[Mo+4].[c-]1[c-][c-][cH-][c-]1.[c-]1[c-][c-][cH-][c-]1
active: [1]; at 50.0 µM 91.6% | [2]; at 50.0 µM 93.5% | [3]; at 50.0 µM 93.5% | [4]; at 50.0 µM 92.2% | [5]; at 50.0 µM 92.9% | [6]; at 50.0 µM 91.2%

O=P1(N(CCCl)CCCl)Oc2c(Cl)cc(Cl)c(Cl)c2Cc2c(Cl)c(Cl)cc(Cl)c2O1
inactive: [1]; at 50.0 µM -15.1% | [2]; at 50.0 µM -31.7% | [3]; at 50.0 µM 2.85% | [4]; at 50.0 µM 0.25% | [5]; at 50.0 µM -14.2% | [6]; at 50.0 µM -10.7%

CC(C)[C@H](C)/C=C/[C@@H](C)C1CC[C@H]2[C@@]34C=C[C@]5(C[C@@H](O)CC[C@]5(C)[C@H]3CC[C@]12C)OO4 (stereo partly specified)
inactive: [1]; at 50.0 µM 11.8% | [2]; at 50.0 µM 19% | [3]; at 50.0 µM -13.2% | [4]; at 50.0 µM 2.15% | [5]; at 50.0 µM -20.4% | [6]; at 50.0 µM -31.6%

CCOP(=S)(OCC)N(C)C(=O)Oc1cccc(C(C)C)c1
inactive: [1]; at 50.0 µM 0.95% | [2]; at 50.0 µM -1.05% | [3]; at 50.0 µM 8.95% | [4]; at 50.0 µM -6.1% | [5]; at 50.0 µM -20.4% | [6]; at 50.0 µM 12.2%

C/C=C1\CN2CC[C@H]1C[C@H]2[C@H](O)c1ccnc2ccc(NCCO)cc12
inactive: [1]; at 50.0 µM 11.6% | [2]; at 50.0 µM 7.8% | [3]; at 50.0 µM 5.95% | [4]; at 50.0 µM 22.7% | [5]; at 50.0 µM -1.65% | [6]; at 50.0 µM 36.9%

Cc1cc(Cl)ccc1OC(C)C(=O)O (stereo unspecified)
inactive: [1]; at 50.0 µM -2.05% | [2]; at 50.0 µM -15.2% | [3]; at 50.0 µM 0% | [4]; at 50.0 µM 15.3% | [5]; at 50.0 µM -12.7% | [6]; at 50.0 µM -7.55%

c1ccc2cc(C3NCCc4[nH]cnc43)ccc2c1 (stereo unspecified)
inactive: [1]; at 50.0 µM 4.65% | [2]; at 50.0 µM -7.6% | [3]; at 50.0 µM -6.7% | [4]; at 50.0 µM 2.85% | [5]; at 50.0 µM -7.7% | [6]; at 50.0 µM 29.8%

O=C1NC(=O)C(=C2C(=O)COC2=O)C(=O)N1
inactive: [1]; at 50.0 µM -4.4% | [2]; at 50.0 µM -16.6% | [3]; at 50.0 µM -13.8% | [4]; at 50.0 µM -1.7% | [5]; at 50.0 µM -2.8% | [6]; at 50.0 µM -19.5%

C1CCC2[N-]CCCC2C1.C1CCC2[N-]CCCC2C1.O=[N+]([O-])O.O=[N+]([O-])O.[Cu+2] (stereo unspecified)
inactive: [1]; at 50.0 µM 21.6% | [2]; at 50.0 µM 21.6% | [3]; at 50.0 µM 15.2% | [4]; at 50.0 µM -19.2% | [5]; at 50.0 µM -4.35% | [6]; at 50.0 µM 25.1%

CC(C)OC(=O)Nc1cccc(Cl)c1
inactive: [1]; at 50.0 µM 25.9% | [2]; at 50.0 µM 1.75% | [3]; at 50.0 µM 23.9% | [4]; at 50.0 µM -3.85% | [5]; at 50.0 µM 0.3% | [6]; at 50.0 µM 4.5%

O=P1(O)NP(=O)(O)NP(=O)(O)NP(=O)(O)N1
inactive: [1]; at 50.0 µM -9.45% | [2]; at 50.0 µM 2.9% | [3]; at 50.0 µM -9.8% | [4]; at 50.0 µM -5.45% | [5]; at 50.0 µM -18.1% | [6]; at 50.0 µM -3.95%
